# Screens: PubChem BioAssay, National Center for Advancing Translational Sciences (NCATS)
# HT1080 IDH1KD tx = qHTS for induction of synthetic lethality in tumor cells producing 2HG: qHTS for the HT-1080-IDH1KD cell line | HT-1080 IDH1 knockdown viability, ATP luminescence, 48 h | Potency, µM (series often up to 46.1 µM), inactives show top-dose activity, negative = toxicity, usual class: cytotoxic | actives 2% (n = 360,000);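 further: potency means the concentration at half of the fitted maximal effect; 0% = DMSO wells and -100% = cell-free medium wells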
#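 Cytotoxicity counter-line: IDH1KD HT-1080, 48 h, CellTiter-Glo. Curves classed by r2, magnitude and activity.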
# ALOX12 inh = Primary qHTS assay for inhibitors of human arachidonate 12S-lipoxygenase (ALOX12): Round 2 | purified 12hLO, xylenol orange hydroperoxide absorbance | Potency, µM (doses to about 108 µM), for the others: at the highest dose activity change, negative = inhibition, hits mostly inhibitors | actives 1.1% (n = 580,000) | AID 1671190, 2021; further: potency means the concentration at half of the fitted maximal effect
# Target sequence (P18054 whole entry, looked up): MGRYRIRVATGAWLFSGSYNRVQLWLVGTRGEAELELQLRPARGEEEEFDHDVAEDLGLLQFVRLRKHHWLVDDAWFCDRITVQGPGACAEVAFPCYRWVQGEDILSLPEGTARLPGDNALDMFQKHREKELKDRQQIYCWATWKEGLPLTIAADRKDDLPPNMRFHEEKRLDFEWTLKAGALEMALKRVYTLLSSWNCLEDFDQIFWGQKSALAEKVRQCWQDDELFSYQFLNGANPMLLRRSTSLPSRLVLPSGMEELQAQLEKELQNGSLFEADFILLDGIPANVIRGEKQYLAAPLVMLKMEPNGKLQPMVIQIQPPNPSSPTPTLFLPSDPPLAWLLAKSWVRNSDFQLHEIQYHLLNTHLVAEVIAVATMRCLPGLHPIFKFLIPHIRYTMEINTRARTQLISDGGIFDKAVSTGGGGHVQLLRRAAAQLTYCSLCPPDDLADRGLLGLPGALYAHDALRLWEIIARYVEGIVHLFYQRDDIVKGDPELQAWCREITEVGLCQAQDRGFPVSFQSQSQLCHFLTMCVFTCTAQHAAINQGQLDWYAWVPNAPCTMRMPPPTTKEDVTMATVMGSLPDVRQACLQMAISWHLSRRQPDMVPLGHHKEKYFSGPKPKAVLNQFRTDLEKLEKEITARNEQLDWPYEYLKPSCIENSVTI
#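 Purified human 12hLO at 150 nM in 25 mM Hepes, 0.01% Triton X-100, pH 7.0, preincubated 15 min at room temperature with compound. Reaction started with 40 uM arachidonic acid, 30 min at room temperature. Hydroperoxide measured by Fe-xylenol orange, 573/405 nm absorbance ratio.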
# DT40 TDP1 no CPT = qHTS for Inhibitors of human tyrosyl-DNA phosphodiesterase 1 (TDP1): qHTS in cells in absence of CPT; DT40 Tdp1-/- hTDP1 cells, no CPT, ATP luminescence, 48 h; Potency, µM (series often up to 46.2 µM), without a hit: at the top dose activity change, negative = growth inhibition, actives largely listed as inhibitors; actives 15% (n = 420,000); further: potency means the concentration at half of the fitted maximal effect; nearly all actives have a fitted effect of over 55% in size
#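 Chicken DT40 Tdp1-/- cells stably complemented with human TDP1 were seeded at 400 cells/well with DMSO in place of 20 nM camptothecin. After compound pinning, cells grew at least 48 hr at 37 °C; viability read by CellTiter-Glo luminescence.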
# IL1B secr inh = qHTS for Inhibitors of Inflammasome Signaling: IL-1-beta AlphaLISA Primary Screen; activity change, % at 57.5 µM; actives 4.7% (n = 360,000); AID 743279, 2014; THP-1 LPS/ATP IL-1B secretion, AlphaLISA, 16 h; hits give low values; in the data active means activity change below about -50%; inconclusive means mostly about -30% to -49%
#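 Secreted IL-1B measured by AlphaLISA bead assay after 16 h compound exposure of THP-1 cells; compounds (final up to 57.5 uM) added 1 h before LPS (250 ng/mL) and ATP (1.25 mM) stimulation; lower signal means less secretion.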
# TDP1 cell CPT = qHTS for Inhibitors of human tyrosyl-DNA phosphodiesterase 1 (TDP1): qHTS in cells in presence of CPT. actives 12% (n = 420,000). Potency, µM (top dose mostly 46.2 µM), without a hit: top-dose activity change, negative = growth inhibition, most hits filed as inhibitors. chicken DT40 Tdp1-/-;hTDP1 cells + 20 nM CPT, ATP luminescence, 48 h. AID 686979, 2013; further: potency means the concentration at half of the fitted maximal effect; nearly all actives have a fitted effect of over 55% in size
#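 Chicken DT40 Tdp1-/- cells stably complemented with human TDP1 were seeded at 400 cells/well in medium containing 20 nM camptothecin, exposed to pin-transferred compounds, and grown at 37 °C for at least 48 hr. Viability was read as ATP luminescence.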
# HT1080-NT tox = qHTS for induction of synthetic lethality in tumor cells producing 2HG: qHTS for the HT-1080-NT fibrosarcoma cell line. Potency, µM (series often up to 46.1 µM), for inactives: top-dose activity, negative = less viability, hits mostly cytotoxic. HT-1080-NT fibrosarcoma viability, CellTiter-Glo ATP luminescence, 48 h. actives 1.6% (n = 360,000);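 further: NT is the 2HG producing partner of a matched IDH1 knockdown line; potency means the concentration at half of the fitted maximal effect; 0% = DMSO-treated cells and -100% = media-only wells without cells; nearly all actives have a fitted effect of over 55% in size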
#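 HT-1080-NT; 750 cells/well; 5% FBS RPMI; 48 h compound, 37 degrees C; CellTiter-Glo luminescence; curve fitting and curve-class assignment.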
# * = called active by the depositor; ? = inconclusive; nt = not tested or not shown; [ ] = dose if it differs, or a comment. Many of the other results were omitted from the sample, so hits are more common in it than they were. Unless noted, the call rests on the fitted dose curve; in most records, active means well fitted curve in the direction sought with a large enough effect; inconclusive means small, poorly fitted or top-dose-only effect, or another doubt; inactive means no such curve, though single readings can be large; an effect the other way counts as inactive or inconclusive. Unless noted, on the % scale 0 is the no-effect control and ±100 the full control effect.
SMILES,HT1080 IDH1KD tx,ALOX12 inh,DT40 TDP1 no CPT,IL1B secr inh,TDP1 cell CPT,HT1080-NT tox
O=[N+]([O-])c1cccc2cccnc12,nt,8%,nt,nt,nt,nt
COC(=O)C1=C(c2cc3ccccc3o2)C[C@@H]2CC[C@H]1N2C(=O)NCc1ccco1,-10%,-4%,nt,-12,16µM*,5%
Cc1cc(C=C2C(=O)NC(=O)NC2=O)c(C)n1-c1ccc2c(c1)OCO2,-18%,?,-3%,0,-18%,-7%
O=C1CO[C@H]2CN(Cc3ccccc3)C[C@H]2N1Cc1ccccn1,nt,15%[176 µM],nt,nt,nt,nt
Cn1nc(C2CCCCC2)cc1[C@H]1CN2CC[C@H]1C[C@@H]2CNC(=O)c1ccco1,nt,48%[176 µM],nt,nt,nt,nt
Nc1ccccc1C(=O)OCC(=O)N1CCc2ccccc21,18%,-22%,-9%,-1,-3%,14%
C[N+](C)(Cc1ccccc1)CC(Br)CBr (configuration not stated),nt,-46%,nt,nt,nt,nt
O=S(=O)(c1cccc(C(F)(F)F)c1)N1Cc2ccccc2-n2nncc2C1,-7%,2%,9.2µM*,15,23µM*,-8%
O=C1NC2(CCN(Cc3ccccn3)C2)OCc2ccccc21 (configuration not stated),nt,47%[176 µM],nt,nt,nt,nt
CC(C(O)c1ccccc1)N(C)CCOC(c1ccccc1)c1ccccc1 (configuration not stated),nt,-13%[22.9 µM],15µM*,nt,12µM*,nt
CC(C)NC(=O)NC[C@H]1C[C@@H]2CCN1C[C@@H]2c1cc(-c2ccc(F)cc2)nn1C,nt,55%[176 µM],nt,nt,nt,nt
C=CCn1c(O)c(C(=O)CCCCCC)c(=O)[nH]c1=O,?,0%,8.2µM*,33,12µM*,?
CCCCCCn1c(=O)c(C(=O)Nc2cnccn2)c(O)c2ccccc21,?,11%,0.58µM*,0,0.82µM*,-21%
CCCCOc1ccc(CNC(=O)c2cc3n(n2)CCCN(Cc2ccc(C)cc2)C3=O)cc1,nt,-1%,13µM*,nt,21µM*,nt
C=CCn1c(O)c(C(CC)=NCCc2c[nH]c3ccccc23)c(=O)[nH]c1=O,?,113%,16µM*,33,?,?
COC(=O)C1=C(c2ccc(Cl)c(C(F)(F)F)c2)C[C@@H]2CC[C@H]1N2C(=O)N1CCC(O)(c2ccc(Cl)cc2)CC1,?,-11%,?,-83*,?,?
Cc1nccc(N2CCN(C)C3(CCC(=O)N(C)CC3)C2)n1 (configuration not stated),nt,14%,nt,nt,nt,nt
COc1ccc(S(=O)(=O)N2[C@H]3CC[C@@H]2c2cnc(-c4ccccc4)nc2C3)cc1,nt,31%,nt,nt,nt,nt
c1ccc2sc(C3(N4CCCCC4)CCCCC3)cc2c1,nt,?,18µM*,nt,27µM*,nt
NP(=O)(Oc1ccccc1)c1ccccc1 (configuration not stated),?,-11%,-4%,21,8%,10%
O=c1[nH]c(=S)n(C2CC2)c(O)c1/C=N/Nc1ccccc1,2.3µM*,?,-9%,-13,-7%,?
Cc1cc(OC(=O)c2ccco2)c2c3c(c(=O)oc2c1)CCC3,0%,7%,23µM*,0,?,0%
